Screening data deposited in PubChem by National Center for Advancing Translational Sciences (NCATS).
Vaccinia Venus: inhibitors of vaccinia virus (Venus reporter); Potency, µM (series often up to 36.5 µM), for the others: at the highest dose activity change, negative = inhibition, most hits filed as inhibitors; 330,000 tested, 0.46% active; Vaccinia virus Venus reporter expression, fluorescence; calls by dose curve; tested in A549 cells; also: nearly all actives have a fitted effect of over 30% in size
MARV entry inh: blocks Marburg virus binding to or entry into cells. Marburg virus pseudotyped entry inhibition, cell reporter. AID 540276. Potency, µM (titrated, usually from 37.8 µM), for the others: at the top dose activity change, negative = inhibition, usual class: inhibitors. 300,000 tested, 1.8% active; calls by dose curve; tested in HEK293 cells
HCV inh: HCV inhibition; Potency, µM (top dose mostly 41.8 µM), inactives show top-dose activity change, negative = inhibition, usual class: inhibitors; 340,000 tested, 3.4% active; Huh7.5.1 HCVcc-Cre infection, luciferase reporter, 44 h; active = well fitted inhibition curve with a large enough effect; inconclusive = small, poorly fitted or top-dose-only effect, or another doubt; inactive = no such curve, though single readings can be large or run the other way
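1,000 cells/well; 4 h culture; + compound; + HCVcc-Cre (~0.5 moi); 44 h; luciferase substrate, RT 15 min; read 15 sec.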
Lassa entry inh: blocks Lassa virus binding to or entry into cells; Lassa virus pseudotype entry inhibition, cell reporter; Potency, µM (doses to about 37.9 µM), for the others: at the highest dose activity change, negative = inhibition, actives largely listed as inhibitors; 300,000 tested, 1.2% active; calls by dose curve; tested in HEK293 cells; also: nearly all actives have a fitted effect of over 50% in size
VACV mCherry inh: inhibitors of vaccinia virus infection (mCherry reporter signal); Vaccinia virus mCherry reporter infection, fluorescence; Potency, µM (highest dose often 36.5 µM), for the others: at the top dose activity change, negative = inhibition, most hits filed as inhibitors; AID 720579; 310,000 tested, 0.63% active; calls by dose curve; tested in A549 cells; also: nearly all actives have a fitted effect of over 35% in size
The depositor's hits bear a star; i = inactive; ? = inconclusive; · = no result given; [ ] = remark or other dose. The list is not random: actives were taken first. Their share in the collection is about 4.6%. % is scaled to controls: 0 for no effect and ±100 for the full control effect; potency is read from the fitted curve at half-maximal effect.

SMILES | Vaccinia Venus | MARV entry inh | HCV inh | Lassa entry inh | VACV mCherry inh
N#Cc1sc2nc3c(c(-c4ccco4)c2c1N)CCCC3 | -15% | ? | 7.9µM* | -13% | -15%
CC(C)(C)c1nc2ccccc2c2nnc(SCC(=O)Nc3nc4ccccc4s3)n12 | -23% | ? | 13µM* | ? | -21%
CCCc1cc(=O)oc2cc3oc(C)c(C)c3cc12 | 11% | 5% | 22µM* | 5% | -7%
COc1ccc(C(=O)/C(=C\c2ccco2)N2C=CC=CC2=C(C#N)C#N)cc1 | ? | ? | 11µM* | ? | ?
CCn1nc(-c2ccccc2)nc2c(=O)n(C)c(=O)nc1-2 | 2.2µM* | 0.89µM* | 2.8µM* | ? | 2.5µM*
N/C(=N\OC(=O)c1cccc2ccccc12)c1cccnc1 | · | ? | 11µM* | -15% | ·
CCOC(=O)c1sc2nc(CC(=O)OC)nc(NCCN3CCOCC3)c2c1C | -10% | ? | ? | 5% | i
O=C(c1ccc2c(c1)OCCO2)N(Cc1cccnc1)c1nc2c(F)cc(F)cc2s1 | -9%[7.34 µM] | · | · | ? | -11%[7.34 µM]
Cn1c(=O)c2c(nc(CN3CCC(Cc4ccccc4)CC3)n2CCN2CCOCC2)n(C)c1=O | · | 11% | -15% | 10µM* | ·
Cc1cccc(-c2nc(CSc3nncn4c3cc3sccc34)c(C)o2)c1 | -19% | · | · | 15%[46.1 µM] | -23%
CCCCNc1nc(N)nc(-c2cc(Cl)ccc2O)n1 | 20µM* | ? | ? | ? | ?
CCOC(=O)c1c(C)nc2sc3c(=O)n(-c4ccc(OC)cc4)cnc3c2c1-c1ccc(OC)cc1 | -3% | 2% | 2% | -9% | -15%
COc1cc2c(cc1NC(=O)CSc1nccn1C)oc1ccccc12 | · | ? | 2.8µM* | ? | ·
COc1ccc(/C=N/Nc2cc(C)nc3ccc(Br)cc23)cc1 | -30% | 4.5µM* | 6.3µM* | ? | ?
CC(C)n1cc(CN2CCCC(C(=O)Nc3cccc(-c4cc5ccccc5[nH]4)c3)C2)cn1 (centres undefined) | ? | ? | 11µM* | 7.1µM* | 11µM*
C=C1C=C(C(F)F)n2ncc(C(=O)NCc3ccc(F)cc3)c2N1 | -8% | · | · | · | -19%
CCOc1ccc(CNC(=O)c2cnc3sc(N(CC)CC)nn3c2=O)cc1 | -14% | · | · | ? | -23%
CN(C(=O)c1ccc2c(c1)N(Cc1cccc(Cl)c1)C(=O)c1ccccc1S2(=O)=O)C1CCCCC1 | -2% | · | · | 10µM* | -3%
O=[N+]([O-])c1ccc(O)c(-c2cc(C(F)(F)F)nc(-c3ccccc3)n2)c1 | · | 3% | 1.4µM* | · | ·
Cc1ccn2cc(-c3cccc(NS(C)(=O)=O)c3)nc2c1 | -3% | -26%[46.1 µM] | -22% | ? | -14%
COCC(=O)Nc1cc(C(=O)N2CCOc3ccccc3C2)cc2nc(-c3cccnc3)n(C)c12 | 5% | · | · | · | -3%
CCOc1ccc(OCc2cccc(C(=O)Nc3ccc(CN4CCCCC4)cc3)c2)cc1 | ? | 6.5µM* | ? | ? | ?
CCOc1ccc(C(=O)Nc2ccc(N3CCN(C)CC3)cc2)cc1Br | ? | 11µM* | -9% | 6% | ·
CN(C)c1nc2n(c(=O)n1)[C@H](C#N)CS2 | · | 2% | · | · | ·
O=C(NC1CCCC1)c1ccccc1OCc1ccccc1 | -12% | -26% | 7.9µM* | -4% | -13%
SMILES | Vaccinia Venus | MARV entry inh | HCV inh | Lassa entry inh | VACV mCherry inh
Cc1ccc(-c2nnc(Nc3ccc(F)cc3)c3ccccc23)cc1S(=O)(=O)NC(C)C | -30% | -17%[46.1 µM] | · | 14%[46.1 µM] | -19%
Cc1ccc(-n2ncc3c(Nc4cccc(C)c4C)ncnc32)cc1 | -16% | · | · | 7%[46.1 µM] | -14%
Cc1ccc(CSc2nc(-c3cccs3)ccc2C#N)cc1 | -8% | -24%[46.1 µM] | · | -4%[46.1 µM] | -9%
OCCCc1cn(-c2ccccc2)c2ccccc12 | -8% | 12%[46.1 µM] | 10µM* | -3% | -5%
O=C(c1cccs1)N1CCc2c([nH]c3ccccc23)C1c1ccccn1 (centres undefined) | · | · | 0% | · | ·
O=C(NCc1cccc(Br)c1)c1cnn(-c2ccc(F)cc2)c1-n1cccc1 | 7% | · | · | -3%[46.1 µM] | -7%
O=C(Nc1ccc([N+](=O)[O-])cc1Cl)c1cc(Cl)ccc1O | ? | 1.1µM* | 1.3µM* | 1.3µM* | ?
CC(=O)Nc1ccc(C(=O)NCCc2ccccc2)cc1 | -2% | 9% | 26% | ? | -13%
CC(=O)c1ccc(NC(=O)Cn2c(=O)c3cccn3c3ccccc32)cc1 | -3% | · | · | 1.8µM* | 0%
Cc1ccc(-n2nc3c(N4CCC(C(=O)N5CCCCC5)CC4)nnc(C)c3c2C)cc1 | -25% | · | · | ? | -30%
C/C(=N\NC(=O)c1cc(-c2cccc([N+](=O)[O-])c2)n[nH]1)c1ccccc1O | ? | ? | 11% | ? | 10µM*
COc1ccc(CN(C(=O)Cc2c[nH]c3ccccc23)C(C(=O)NC2CCCCC2)c2ccc(C)o2)cc1 (centres undefined) | · | 7.3µM* | ? | 7.3µM* | ·
O=C(O)c1ccc(Nc2nc3ccc(Cl)cc3[nH]2)cc1 | -1% | · | 2.8µM* | · | i
CC(=O)N1CCN(C2=Nc3cccc4cccc2c34)CC1 | 8% | -11% | 11µM* | 27% | 1%
O=C(NN=Cc1ccccc1O)c1cccc([N+](=O)[O-])c1 | ? | 10µM* | 7.9µM* | ? | 1.1µM*
Cc1ccc2nc(-c3ccc(NC(=O)C4CCCO4)cc3)[nH]c2c1 (centres undefined) | · | ? | -26% | 8.2µM* | ·
CC(C)(C)c1ccc(S(=O)(=O)/C=C\C#N)cc1 | · | 2.5µM* | · | · | ·
CCOc1ccc(Oc2nc(NCC(C)C)nc(N3CCOCC3)n2)nn1 | -2% | -6%[46.1 µM] | · | -10%[46.1 µM] | -5%
Cc1ccc(CN2C[C@H](Sc3ccccn3)C[C@H]2C(=O)Nc2ccc3sc(C)nc3c2)c(C)c1 | -14% | · | · | · | -13%
O=C(C(Br)=Cc1ccccc1)c1ccccc1 | ? | 5µM* | ? | ? | ?
COc1cc(Nc2ncc3c(n2)CCN(Cc2cc(Br)cs2)C3)cc(OC)c1 | -15% | · | · | -1%[46.1 µM] | -27%
COCc1ccc(CN2Cc3cc(Cl)ccc3OC(C)C2)o1 (centres undefined) | -3% | · | · | · | -8%
CCn1c(-c2ccccc2F)nc2cc(C(=O)NC(c3ccccn3)C(F)(F)F)cc(NC(C)=O)c21 (centres undefined) | -6% | · | · | · | -11%
Oc1ccc(/C=N/NC(=S)Nc2cccnc2)cc1O | -12% | ? | -3% | ? | -10%
OC(COc1c(F)cc(Br)cc1F)CN1CCc2ccccc2C1 (centres undefined) | · | · | 2% | · | ·
O=C(c1ccccc1F)N1CCCc2ccccc21 | · | · | 5% | · | ·
O=C(c1cc(-c2ccc(O)cc2)on1)N1CCCC1 | -13% | 11µM* | -2% | ? | -30%
FC(F)(F)c1cc(-c2cccs2)nc(-n2cc(Cl)cn2)n1 | · | 1% | 10µM* | 21% | ·
COc1cc(OC)c(NS(=O)(=O)c2cc(C(=O)OC(C)C(=O)NC3CC3)c(Cl)cc2Cl)cc1Cl (centres undefined) | -13% | ? | 11µM* | -6% | -2%
